From PubChem BioAssay AID449762 (Southern Research Specialized Biocontainment Screening …, 2010)
Hit rate of the full screen: of about 330,000 compounds, about 1,900 (0.58%) were called active. Roughly 4% stayed inconclusive and do not appear here. A selection follows. Entries with a potency or affinity are not part of this list. Unmarked numbers belong to inactive results. No stated cut-off is given here; in the data, inconclusive means inhibition above about 70% without an active follow-up result; inactive means below that.

assay: M. tuberculosis growth inhibition, HTS (AID 449762);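 further: bacterial growth assessed after seven days of incubation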; details: M. tuberculosis H37Rv growth inhibition, 7H9 media; at 25 µM; active compounds read high

SMILES	inhibition
O=C1C=C(NCc2ccco2)C2(CCCCC2)O1	-1.04%
CCNc1nc(NC(C)C)nc(ON=C(C)C)n1	-5.67%
Cc1cc(C(=O)N=Nc2c(O)n(C)c3ccccc23)c(C)o1	5.51%
COc1ccc(C(C)=O)cc1COC(=O)c1cc(C)nc2ccccc12	11.9%
COc1ccc(C(C)=O)cc1COC(=O)c1cc2ccccc2cc1O	-1.43%
C=CCn1c(C)c(/C=C/c2cc[n+](C)cc2)c2ccccc21	0.73%
Cc1ccc2[nH]cc(/C=C/c3cc[n+](C)cc3)c2c1	-0.27%
Cc1c(C)n2c(SCC(=O)Nc3cccc4ccccc34)nnc2[nH]c1=O	5.62%
C/C(=N\OC(=O)c1c(-c2c(F)cccc2Cl)noc1C)c1nccs1	3.84%
Cc1onc(-c2c(Cl)cccc2Cl)c1C(=O)O/N=C(\C#N)c1c(Cl)cccc1Cl	-0.37%
CCOC(=O)[C@H]1[C@H]2COc3ccc(Br)cc3[C@@H]2N2C(=O)N(c3ccccc3)C(=O)[C@@]12C	6.24%
CCOc1ccc(CNC(=O)C2CCCN(S(=O)(=O)N3CC(C)CC(C)C3)C2)cc1OC (stereo not given)	-1.45%
COC(OC)c1ccnc(-c2ccc(OC(=O)c3ccccc3)cc2)n1	57%
COC(OC)c1ccnc(-c2ccc(OC(C)=O)cc2)n1	0.19%
CCC[N+](CC#Cc1ccccc1)(CCC)CC(=O)OC	0.57%
Cc1occc1-c1nnc(SCC(=O)NC2CC2)n1C(C)C	6.3%
CCOCCn1c(=O)c2c(nc3n2CCCN3Cc2ccccc2)n(C)c1=O	4.47%
CCCC(O)(c1ccc(CC)cc1)C(CN1CCOCC1)c1ccccc1 (stereo not given)	9.99%
CCOC(=O)CSc1nc2ccsc2c(=O)n1C1CCN(C(=O)OCC)CC1	39.3%
CCOC(=O)N1CCC(n2c(SCC(=O)c3ccccc3)nc3ccsc3c2=O)CC1	-5.37%

SMILES	inhibition
COc1ccc(/C=N/NC(=O)c2cccc(C(=O)N/N=C/c3ccc(OC)cc3)n2)cc1	-1.47%
O=C(CN1C(=O)COc2ccccc2C1=O)c1ccc2c(c1)OCCO2	4.6%
O=C(OC(C(=O)c1c[nH]c2ccccc12)c1ccccc1)c1cnccn1 (stereo not given)	1.97%
Nc1nnnn1/N=C/c1ccccc1	-0.26%
Nc1nnnn1/N=C/C=C/c1ccccc1	-3.78%
CCOC(=O)N1CCC(N2C(=O)c3ccc(C(=O)Nc4ccc(F)cc4F)cc3C2=O)CC1	-5.69%
CCOC(=O)N1CCN(S(=O)(=O)c2ccc(C(=O)N(CCN(C)C)c3nc4c(C)cccc4s3)cc2)CC1	-14.4%
CC1=C(c2ccc(F)cc2)[N+](=O)C(C)(C)N1[O-]	-6.06%
Cc1ccc(C(C(=O)NC(C)(C)C)N(Cc2ccccc2)C(=O)c2snc(C(N)=O)c2N)o1 (stereo not given)	-7.23%
COc1ccc(/C=C2/C(=O)N(c3ccccc3)N=C2C)cc1OC	8.2%
COc1cc(/C=C2/C(=O)N(c3ccccc3)N=C2C)ccc1OS(=O)(=O)c1ccccc1	11%
CCOC(=O)N1CCN(Cc2ccc3ccccc3c2)CC1	9.89%
CCCCC(=O)Nc1cccn2ncnc12	-5.05%
O=C(Nc1cccn2ncnc12)C(Cl)Cl	8.05%
Cc1ccc(/C=C2/SC(=S)N(CCC(=O)N3CCOCC3)C2=O)cc1	-5.59%
CCCCn1c(=N)n(CC(=O)c2ccc(OC)cc2)c2ccccc21	2.91%
CCCn1c(=N)n(CC(=O)c2ccc(Cl)cc2)c2ccccc21	20.9%
Cc1ccc(S(=O)(=O)NCc2ccc(C(=O)NCc3cccnc3)cc2)cc1	-0.01%
Cc1cc(NC(=O)c2cc(-c3cccc(Cl)c3)on2)no1	4.25%
O=C(NNS(=O)(=O)c1ccccc1[N+](=O)[O-])c1ccccc1[N+](=O)[O-]	-1.87%

SMILES	inhibition
C=CCSC1=N/C(=C\c2ccc3c(c2)OCO3)C(=O)S1	2.93%
CCc1nc(N=C(N)N)nc2ccccc12	-2.46%
Cc1nc(N=C(N)N)nc2ccccc12	0.45%
Cc1cc(C2C(=O)c3ccccc3C2=O)c(C)c(C)c1C	30.3%
Cc1ccc(C2C(=O)c3ccccc3C2=O)cc1	7.43%
CC(=O)NC12CC3CC(C1)CC(C(=O)N(C)CC(=O)Nc1cccc(F)c1)(C3)C2	6.36%
CC(NC(=O)c1cc(COc2c(F)cccc2F)on1)c1cnn(-c2ccccc2)c1 (stereo not given)	1.01%
Cc1sc2ncnc(N3CCC(C(=O)N(C)CC(=O)Nc4ccccc4Cl)CC3)c2c1C	67.4%
CCCCn1c(N)c(N(CC(C)C)C(=O)C2CCN(c3ncnc4sc(C)c(C)c34)CC2)c(=O)[nH]c1=O	54.4%
CNC(=O)CSc1nnc(-c2ccco2)n1-c1cccc(C)c1C	-8.51%
O=C(Cc1ccc(F)cc1)NCCS(=O)(=O)N1CCN(c2ccccc2)CC1	-9.43%
COc1ccc(/C=C2\SC(=S)N(Cc3cccnc3)C2=O)cc1C	12.2%
CCOC(=O)C1CCN(S(=O)(=O)c2ccc(C)c(C)c2)CC1	-5.37%
Cc1ccc(S(=O)(=O)N2CCC(C(=O)OCC(=O)NCCc3ccccc3)CC2)cc1C	1.72%
COc1cccc(NC(=O)[C@H](Cc2ccccc2)NC(=O)[C@@H]2Cc3ccccc3CN2)c1	-7.04%
O=C(Nc1ccc(C(F)(F)F)cc1-c1ccccc1)c1ccccc1	-5.73%
O=C(Nc1cnccn1)C1c2ccccc2Oc2ccccc21	-4.63%
CCOC(=O)c1c(C)[nH]c(C)c1C(=O)CN1C(=O)NC2(CCC(C)CC2)C1=O (stereo not given)	-4.05%
CCc1ccc2oc(-c3cc(N)ccc3O)nc2c1	-0.82%
CCc1ccc2oc(-c3cc(N)cc(C)c3O)nc2c1	42.6%
